The values below come from PubChem BioAssay (Tox21).

A short description of test [1]: qHTS assay to identify small molecule antagonists of the androgen receptor (AR) signaling pathway using the MDA cell line in the presence of 0.5 nM R1881 - cell viability counter screen (AID 1259242). Further: nearly all actives have a fitted effect of over 45% in size. In a few lines: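 MDA-kb2 cells (human breast carcinoma, stably carrying MMTV-luciferase reporter) were exposed to compounds with 0.5 nM R1881 (final) for 16 hr at 37C, 0% CO2; viability then read as live-cell protease fluorescence (CellTiter-Fluor, 30 min) in the same wells.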
For orientation: Quantitative high-throughput screening tests each substance at several concentrations.

Test [2] concerns the target Androgen receptor (Homo sapiens) (UniProt P10275). Put plainly: qHTS assay to identify small molecule antagonists of the androgen receptor (AR) signaling pathway using the MDA cell line in the presence of 0.5 nM R1881 (AID 1259243). Further: nearly all actives have a fitted effect of over 50% in size. The method in brief:
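MDA-kb2 human breast carcinoma cells carrying an MMTV-luciferase reporter (AR- and GR-responsive) were plated, rested 5 hr at 37C, dosed with compounds, then stimulated with 0.5 nM R1881 (final) for 16 hr; luminescence was read after ONE-Glo.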

Test [3] addresses Estrogen receptor (Homo sapiens) (UniProt P03372). Put plainly: qHTS assay to identify small molecule antagonists of the estrogen receptor alpha (ER-alpha) signaling pathway using the BG1 cell line in the presence of 0.1 nM 17-beta-estradiol (AID 1259244). Further: nearly all actives have a fitted effect of over 50% in size. In a few lines:
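VM7Luc4E2 cells (endogenous full-length ER-alpha, stable 4xERE-luciferase) were grown 5 days in phenol red-free medium with charcoal-stripped FBS, then exposed 22 h at 37C to compounds plus 0.1 nM (final) 17beta-estradiol; ONE-Glo luminescence read-out.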

Test [4] in a line: qHTS assay to identify small molecule HDAC inhibitors (AID 1259364). Further: nearly all actives have a fitted effect of over 45% in size. Further: potency means the concentration at half of the fitted maximal effect. On activity change, negative = inhibition: top concentration of the series differs between compounds. In a few lines: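 Wild-type HCT-116 cells were plated overnight, exposed to compounds for 2 h at 37 °C, then given HDAC-Glo class I/II luminogenic reagent for 30 min at room temperature before luminescence was read.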
Test [5] can be described thus: qHTS assay to identify small molecule HDAC inhibitors - cell viability counter screen (AID 1259365). Further: series mostly up to about 92 µM; nearly all actives have a fitted effect of over 50% in size. The method in brief:
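To flag cytotoxic hits, 1,500 wild-type HCT-116 cells per well, plated the day before, receive test compounds for 2hr at 37 C before CellTiter-Glo reagent and a luminescence read.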

Test [6] can be described thus: qHTS assay to identify small molecule agonists of the sonic hedgehog signaling (Shh) pathway - cell viability counter screen (AID 1259366). Further: nearly all actives have a fitted effect of over 50% in size. In a few lines: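 Fluorescence from CellTiter-Fluor reports live cells in this counter screen. NIH/3T3-derived Gli1-Luc reporter cells receive test compounds for 24hr at 37C; reagent goes in at 23hr.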
The nature of test [7]: qHTS assay to identify small molecule antagonists of the sonic hedgehog signaling (Shh) pathway - cell viability counter screen (AID 1259367). Further: nearly all actives have a fitted effect of over 55% in size. The method in brief: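 After a 4 hr settling period, 3T3 Gli1-Luc cells were treated with DMSO-dissolved chemicals and conditioned medium, kept 24 hr at 37C in 5% CO2, and assayed for viability by CellTiter-Fluor fluorescence following 1 hr reagent incubation.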

A short description of test [8]: qHTS assay to identify small molecule agonists of the sonic hedgehog signaling (Shh) pathway (AID 1259368; calls by dose curve; further: series mostly up to about 92 µM; nearly all actives have a fitted effect of over 15% in size). In a few lines: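 NIH/3T3-derived 3T3Gli1-Luc cells carrying a stably integrated Gli1 response element–firefly luciferase reporter were plated, left 4 hr at 37 C, then given compounds in DMSO for 24 hr. Luminescence was read 30 min after adding luciferase reagent.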

Test [9] can be described thus: qHTS assay to identify small molecule phospholipidosis (PLD) inducers (AID 1259344; active means well fitted curve in the direction sought with a large enough effect; an effect the other way counts as inactive or inconclusive). The method in brief: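 HepG2 cells grown on collagen I take up LipidTOX Red while exposed to compound for 24 h; after fixation they are imaged at 20x and pit metrics are extracted.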
Test [10] can be described thus: qHTS assay to identify small molecule antagonists of the sonic hedgehog signaling (Shh) pathway (AID 1259369; calls by dose curve; further: nearly all actives have a fitted effect of over 45% in size). The method in brief: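 NIH/3T3-derived 3T3Gli1-Luc cells with stably integrated Gli1-Luc reporter were preincubated 4hr at 37 C, then given compounds in DMSO plus Shh conditioned medium and incubated 24hr. Firefly luciferase luminescence read after 30min reagent at room temperature.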

A number with no mark means an inactive call. Inconclusive results are not listed. Active and inactive are the calls of the source. Unless noted, the call rests on the fitted dose curve; in most records, active means well fitted curve in the direction sought with a large enough effect in the repeat runs; inconclusive means weak or mixed curves; inactive means no such curve, though single readings can be large; an effect the other way counts as inactive or inconclusive.
On the % scale 0 is the no-effect control and ±100 the full control effect.

Androgen receptor (Homo sapiens), sequence (P10275 whole entry, looked up): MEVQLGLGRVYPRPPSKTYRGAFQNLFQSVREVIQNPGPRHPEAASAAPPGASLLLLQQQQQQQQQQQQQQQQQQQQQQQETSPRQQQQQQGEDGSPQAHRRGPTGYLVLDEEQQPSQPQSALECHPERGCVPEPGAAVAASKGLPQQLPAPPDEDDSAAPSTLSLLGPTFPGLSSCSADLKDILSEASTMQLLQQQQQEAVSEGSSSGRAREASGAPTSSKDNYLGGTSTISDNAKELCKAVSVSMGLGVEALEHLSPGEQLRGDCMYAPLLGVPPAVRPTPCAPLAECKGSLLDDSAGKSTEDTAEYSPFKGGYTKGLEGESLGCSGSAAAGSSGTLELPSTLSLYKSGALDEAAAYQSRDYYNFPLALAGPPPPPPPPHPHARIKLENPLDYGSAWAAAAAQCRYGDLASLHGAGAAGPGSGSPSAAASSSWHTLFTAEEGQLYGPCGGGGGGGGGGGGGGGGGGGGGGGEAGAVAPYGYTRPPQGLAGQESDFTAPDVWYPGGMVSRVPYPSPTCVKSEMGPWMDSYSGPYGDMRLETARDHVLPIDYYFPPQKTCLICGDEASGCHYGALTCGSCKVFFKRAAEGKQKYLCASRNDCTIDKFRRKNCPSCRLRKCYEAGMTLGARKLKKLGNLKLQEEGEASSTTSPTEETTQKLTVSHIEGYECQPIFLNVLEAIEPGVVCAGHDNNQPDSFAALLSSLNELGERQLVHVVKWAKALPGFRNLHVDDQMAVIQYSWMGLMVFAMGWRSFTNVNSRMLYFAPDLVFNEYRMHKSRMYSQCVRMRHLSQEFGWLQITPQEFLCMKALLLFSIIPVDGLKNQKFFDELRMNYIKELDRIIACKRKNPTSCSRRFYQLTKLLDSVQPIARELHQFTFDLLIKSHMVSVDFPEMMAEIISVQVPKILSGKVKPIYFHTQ
Estrogen receptor (Homo sapiens), sequence (P03372 whole entry, looked up): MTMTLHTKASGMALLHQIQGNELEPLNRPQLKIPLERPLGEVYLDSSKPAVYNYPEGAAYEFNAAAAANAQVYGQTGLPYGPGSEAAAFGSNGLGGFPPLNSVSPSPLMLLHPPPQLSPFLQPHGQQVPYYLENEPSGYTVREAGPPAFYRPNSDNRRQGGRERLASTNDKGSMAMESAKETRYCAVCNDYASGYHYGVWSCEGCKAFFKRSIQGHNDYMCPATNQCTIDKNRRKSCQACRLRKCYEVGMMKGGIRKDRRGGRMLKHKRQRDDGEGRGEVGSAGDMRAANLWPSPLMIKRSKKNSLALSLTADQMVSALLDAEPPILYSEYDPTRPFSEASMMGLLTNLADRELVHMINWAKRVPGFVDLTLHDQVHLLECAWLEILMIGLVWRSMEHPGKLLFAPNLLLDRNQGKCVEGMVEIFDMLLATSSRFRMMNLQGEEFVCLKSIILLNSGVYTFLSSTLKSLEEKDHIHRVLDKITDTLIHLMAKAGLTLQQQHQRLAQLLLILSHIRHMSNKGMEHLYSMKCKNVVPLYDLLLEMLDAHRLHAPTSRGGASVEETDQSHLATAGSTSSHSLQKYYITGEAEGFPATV

Regarding `CCCC/C=C/C=C\C=O`, the outcome in test [1], in test [5] and in test [8] was inactive. In addition, the Potency entry in [2], in test [3], in test [4], in test [6] and in test [7] was “inactive” each time.
On to `CC(CC=O)CCCC(C)(C)O` (stereo not given), for which the outcome in test [1], in test [9] and in test [5] was inactive. Further, the Potency result in test [2], in test [3], in [4], in test [6], in test [7] and in test [10] was “inactive” throughout.
Consider `Cc1cc(C(C)(C)C)c(O)c(C)c1CC1=NCCN1`, for which the outcome in [1], in test [9], in [5] and in test [8] was inactive. In addition, the Potency entry in [2], in test [3], in test [4], in test [6], in test [7] and in [10] was “inactive” in each case.
`CC(S)C(=O)NCC(=O)O` (stereo not given): the outcome in [1], in test [9] and in [5] was inactive. In addition, the Potency result in test [2], in test [4], in test [6], in test [7] and in test [10] was “inactive” in each case.
Regarding `Nc1ncnc(Nc2ccccc2)n1`, the result in [1], in test [9], in [5] and in test [8] was inactive. For the same compound, the Potency result in test [3], in test [6], in [7] and in test [10] was “inactive” each time. In test [4], the Potency was 10.6 µM (active).
Turning to `CCN(C)C(=O)Oc1cccc([C@H](C)N(C)C)c1`, the result in test [1], in test [9], in test [5] and in [8] was inactive. The Potency result in [2], in test [3], in [4], in test [6], in test [7] and in test [10] was “inactive” each time.
For `CCC(CC)CO`, the result in test [1], in test [5] and in [8] was inactive. Also, the Potency result in [2], in [3], in test [4], in test [6], in test [7] and in test [10] was “inactive” each time.
In the case of `COc1ccc(S(=O)(=O)N2c3ccc(Cl)cc3[C@@](O)(c3ccccc3Cl)[C@H]2C(=O)N2CCC[C@@H]2C(N)=O)cc1OC`, the result in test [1], in test [9], in test [5] and in test [8] was inactive. In addition, the Potency entry in test [3], in test [4], in test [6], in test [7] and in [10] was “inactive” each time.
As for `Oc1cn2c(n1)Nc1ccc(Cl)c(Cl)c1C2`, the viability change, negative = cytotoxic in [1] was 1.91% [at 19 µM]; in test [6] it was 3.75% [at 19 µM]; in [7], -4.16% [at 19 µM]. The activity, negative = inhibition in test [2] was 16.6% [at 19 µM]. Further, the activity change, negative = inhibition in test [3] is -26.8% [at 19 µM]; in test [4] it was -1.7% [at 19 µM]; in test [10], -20% [at 19 µM]. Further, the result in test [9] was inactive. Moreover, the activity change, negative = cytotoxicity in test [5] was 1.3% [at 19 µM]. In test [8], the activity change was -0.534% [at 18.9 µM].
For the compound `Cc1cccc(C)c1NC(=O)c1ccccc1C(=O)O`, the result in test [1], in test [9], in test [5] and in [8] was inactive. For the same compound, the Potency entry in [2], in test [3], in test [4], in test [6], in [7] and in test [10] was “inactive” in each case.
On to `O=C1c2ccccc2C(=O)C1c1ccccc1`, for which the result in test [1], in test [9], in test [5] and in test [8] was inactive. The Potency entry in test [3], in test [4], in [6], in test [7] and in [10] was “inactive” throughout.
As for `Cc1cc(Cl)c(C)cc1Cl`, the outcome in test [1], in test [5] and in test [8] was inactive. Moreover, the Potency entry in test [2], in test [4], in [6], in test [7] and in test [10] was “inactive” each time.
Turning to `CC(C(=O)O)c1ccc2c(c1)CC(=O)c1ccccc1S2` (stereo not given), the result in test [1], in test [9], in [5] and in [8] was inactive. The Potency result in test [3], in test [4], in [6], in test [7] and in test [10] was “inactive” in each case.
Take `BrCCCCCBr`: the result in test [1], in test [5] and in test [8] was inactive. The Potency result in test [3], in test [4], in test [6] and in test [7] was “inactive” throughout.
Take `Cc1cccc2nccnc12`: the outcome in [1], in test [5] and in test [8] was inactive. The Potency entry in test [3], in [4], in [6] and in test [7] was “inactive” each time.
Take `CCCCCCCCOS(=O)(=O)O`: the outcome in test [1], in test [5] and in test [8] was inactive. Besides, the Potency entry in test [3], in test [4], in test [6], in [7] and in test [10] was “inactive” in each case.
In the case of `Cc1cccc(C)c1OCC(C)N` (stereo not given), the result in [1], in test [9], in test [5] and in [8] was inactive. The Potency entry in test [3], in [4], in test [6], in [7] and in test [10] was “inactive” in each case.
Consider `NC(CO)C(=O)NNCc1ccc(O)c(O)c1O` (stereo not given), for which the result in [1], in test [9], in test [5] and in [8] was inactive. Further, the Potency result in test [3], in test [4], in test [7] and in test [10] was “inactive” in each case.
On to `O=C(O)C(=O)Cc1ccccc1`, for which the result in [1], in [5] and in test [8] was inactive. The Potency entry in [3], in [4], in test [6] and in [7] was “inactive” throughout.
On to `CC(=O)/C=C/C1C(C)=CCC(C)C1(C)C` (stereo not given), for which the outcome in test [1], in [5] and in test [8] was inactive. The Potency entry in test [3], in [4], in [6] and in test [7] was “inactive” throughout.
Turning to `Cc1cc2cc3c(C)cc(=O)oc3c(C)c2o1`, the outcome in test [1], in [9] and in [5] was inactive. The Potency result in test [3], in test [4], in [6], in [7] and in [10] was “inactive” in each case.
Consider `CCOC(=O)c1ccc(OC(=O)CCCCCN=C(N)N)cc1`, for which the result in test [1], in test [9], in test [5] and in [8] was inactive. Also, the Potency result in test [3], in test [6], in [7] and in test [10] was “inactive” in each case.
As for `CC(=O)CCCCn1c(=O)c2c(ncn2C)n(C)c1=O`, the result in test [1], in [9], in test [5] and in test [8] was inactive. For the same compound, the Potency result in test [3], in [4], in test [6], in test [7] and in [10] was “inactive” in each case.
As for `CC(C)=O`, the outcome in test [1], in test [9], in [5] and in test [8] was inactive. In addition, the Potency result in test [3], in test [4], in test [6], in test [7] and in [10] was “inactive” throughout.
